The source made the active and inactive calls. The call rests on the fitted dose curve; in most records, active means well fitted curve in the direction sought with a large enough effect (not every such curve was filed as active); inconclusive means small, poorly fitted or top-dose-only effect, or effect the other way, or another doubt; inactive means no such curve, though single readings can be large or run the other way.
These compounds were tested against Pyruvate kinase PKM (Homo sapiens) (UniProt P14618) (assay: qHTS Assay for Activators of Human Muscle Pyruvate Kinase (AID 954)). Details: purified human muscle pyruvate kinase, luciferase-coupled luminescence, 1 h; series mostly up to 57.5 µM.
Pyruvate kinase PKM (Homo sapiens), sequence (P14618 whole entry, looked up): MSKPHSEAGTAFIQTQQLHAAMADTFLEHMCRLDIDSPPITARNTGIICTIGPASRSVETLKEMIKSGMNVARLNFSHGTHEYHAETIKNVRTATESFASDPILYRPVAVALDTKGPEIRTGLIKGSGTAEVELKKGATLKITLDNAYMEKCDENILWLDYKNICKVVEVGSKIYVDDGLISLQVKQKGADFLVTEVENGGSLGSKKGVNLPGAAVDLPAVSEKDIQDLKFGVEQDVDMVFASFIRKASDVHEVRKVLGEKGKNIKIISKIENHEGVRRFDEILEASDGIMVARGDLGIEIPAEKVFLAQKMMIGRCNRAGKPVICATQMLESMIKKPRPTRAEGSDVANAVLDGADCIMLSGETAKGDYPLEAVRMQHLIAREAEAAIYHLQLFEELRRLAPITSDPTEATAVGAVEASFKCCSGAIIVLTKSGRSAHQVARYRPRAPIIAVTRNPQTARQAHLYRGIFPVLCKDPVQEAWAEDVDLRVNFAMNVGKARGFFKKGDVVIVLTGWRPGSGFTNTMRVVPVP
Outline: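 Reaction: 0.1 nM purified PKM2 with 0.5 mM phosphoenolpyruvate and 0.1 mM ADP, room temperature, 1 h. Readout: luciferase-based ATP luminescence after stop reagent. Activators judged against a 0.3 nM enzyme column.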

Row | Structure (SMILES) | outcome
1 | COc1cc2ncnc(Nc3cccc(Cl)c3)c2cc1OC | inactive
2 | OCc1ccc(-c2nn(Cc3ccccc3)c3ccccc23)o1 | inactive
3 | Cc1ccc(S(=O)(=O)N[C@@H](Cc2ccccc2)C(=O)CCl)cc1 | inactive
4 | NC(=O)c1cccc(N)c1 | inactive
5 | CC(C)(C)NC(=O)[C@H]1CC[C@H]2[C@@H]3CC[C@H]4NC(=O)C=C[C@]4(C)[C@H]3CC[C@]12C | inactive
6 | N[C@@H](Cc1ccc(O)c(O)c1)C(=O)O | inactive
